According to PubChem BioAssay (NCATS):
Active and inactive are the calls of the source. Calls come from the whole dose curve; as a rule, active = well fitted activation curve with a large enough effect; inconclusive = small, poorly fitted or top-dose-only effect; inactive = flat fitted curve, though single readings scatter.

Test: Confirmation and Secondary Assay for Modulators of Hemoglobin Beta Chain Splicing at IVS2 705 locus (AID 930)
Conditions: HeLa EGFP-705 splicing reporter, GFP fluorescence, 48 h; series mostly up to 38.3 µM
Text: NIH Chemical Genomics Center [NCGC] NIH Molecular Libraries Screening Centers Network [MLSCN] MLSCN Grant: 1 X01 MH080684-01 PI Name: Dr. Ryszard Kole NCGC Assay Overview: Modulation of Alternative Splicing as Therapy Abnormal splicing is associated with a number of diseases, including cancer and genetic diseases such as cystic fibrosis, muscular dystrophy and beta-thalassemia. Alteration of disease associated splicing patterns provides a promising target for treatment. […] Mutations in the second intron of the b-globin gene at positions 654 or 705 are clinically relevant and cause mis-splicing which results in an out of frame gene product. […] EGFP-705 HeLa Cells as screen system. HeLa cell lines were stably transfected with a construct in which the EGFP (enhanced green fluorescent protein) cDNA was interrupted by the second intron of the beta-globin gene (IVS2-705). The ISV2 intron contains mutations which cause mis-splicing of EGFP and premature termination of EGFP which results in a nonfluorescent protein product. […] Expression of the transgene was driven by the CMV promoter. We concluded that a low molecular weight compound, which restored correct splicing of intron 2 would also generate functional EGFP protein, resulting in a fluorescent signal. Thus, the HeLa cells that express the EGFP-705 construct can be used for validation of splice site specificity of compounds identified in primary screening of the ISV2 654 construct.
NCGC Assay Protocol Summary: Confirmatory Screening. Freshly thawed HeLa EGFP-705 cells were seeded in 5 ul of optimem media (Invitrogen) containing 2 % fetal calf serum (Hyclone) and 1x penicillin/streptomycin (Invitrogen) at a concentration of 500 cells per well in 1536-well plates. Cells were incubated overnight at 37C in 5% CO2. The next day, cells were treated with DMSO, 500 nM antisense ISV2 654 PNA control oligo, or library compound and allowed to grow at 37C in 5% CO2 for 2 days. The PNA oligo blocked the mutation site in the intron and allowed proper (wild type) splicing to occur, resulting in full length EGFP expression and also allowed for optimization of the assay parameters. Plates were read in the Acumen Explorer (TTP Labtech) using 488 nm laser excitation and 500-520 nm emission PMT filter in a 1 x 8 uM capture mode. Fluorescnet objects ranging in size from 5 to 250 uM were measured and the total peak GFP intensity for each well was used for data analysis. Keywords: Thalassemia, beta-thalassemia, beta-globin, EGFP, ISV2 654, ISV2 705, SSO, PNA, antisense, splicing, MLSMR, MLSCN, NIH Roadmap, qHTS, NCGC
For CN(Cc1ccco1)c1cc(-c2ccccc2Cl)ncn1, the outcome was “inactive”.
With Clc1ccccc1-c1nc(N2CCNCC2)c2ccccc2n1 the outcome was “inactive”.
With CN(C)Cc1ccccc1-c1nc(N2CCOCC2)c2ccccc2n1 the outcome was “inactive”.
In the case of COc1ccccc1-c1cncnc1NCCc1cnc[nH]1, the outcome is reported as “inactive”.
With COc1ccc2[nH]cc(CCNc3ncncc3-c3ccc(N(C)C)cc3)c2c1 the outcome was “inactive”.
For COc1ccccc1-c1ccc2ncnc(N3CCN(C)CC3)c2c1, the outcome was “inactive”.
For CC(=O)NCCNc1nc(-c2ccccc2C(F)(F)F)nc2ccccc12, the outcome was “inactive”.
In the case of COc1cccc(-c2cncnc2-n2ccnc2)c1, the outcome is reported as “inactive”.
For COc1ccc(CNc2ncnc3ccc(-c4ccccc4CN(C)C)cc23)c(OC)c1, the outcome was “inactive”.
For Cc1cccc(CNc2ncnc3ccc(-c4ccc5c(c4)OCO5)cc23)c1, the outcome was “inactive”.
In the case of Cc1cccc(CNc2ncnc3ccc(-c4ccoc4)cc23)c1, the outcome is reported as “inactive”.
In the case of CNc1ccnc(-c2c(C)noc2C)n1, the outcome is reported as “inactive”.
In the case of CN1CCN(c2cc(-c3ccccc3C(F)(F)F)ncn2)CC1, the outcome is reported as “inactive”.
With CC(C)=CCc1c2c(c3occ(-c4ccc(O)c(O)c4)c(=O)c3c1O)C=CC(C)(C)O2 the outcome was “inactive”.
For CN(Cc1ccco1)c1ncnc2ccc(-c3cccnc3)cc12, the outcome was “inactive”.
In the case of CC(=O)NCCNc1nc(-c2ccccc2Cl)nc2ccccc12, the outcome is reported as “inactive”.
For NC[C@@H](O)c1ccc(O)c(O)c1, the outcome was “inactive”.
In the case of CN(C)c1ccc(-c2nccc(NCCN3CCOCC3)n2)cc1, the outcome is reported as “inactive”.
For CC1COC2=C1C(=O)C(=O)c1c2ccc2c1CCCC2(C)C (stereo not given), the outcome was “inactive”.
In the case of CN(C)c1ccc(-c2nc(N(C)Cc3ccco3)c3ccccc3n2)cc1, the outcome is reported as “inactive”.
In the case of COc1ccccc1-c1cncnc1Nc1ccc(F)cc1, the outcome is reported as “inactive”.
For CNc1ccnc(-c2ccccc2C(F)(F)F)n1, the outcome was “inactive”.
With c1cncc(CNc2ncncc2-c2ccc3c(c2)OCO3)c1 the outcome was “inactive”.
In the case of Cc1noc(C)c1-c1cc(N(C)C)ncn1, the outcome is reported as “inactive”.
For COc1ccc2[nH]cc(CCNc3cc(-c4ccccc4C(F)(F)F)ncn3)c2c1, the outcome was “inactive”.
For CN1CCN(c2cc(-c3ccc(N(C)C)cc3)ncn2)CC1, the outcome was “inactive”.
In the case of O=C(O)C1CCN(c2ncnc3ccc(-c4ccccc4C(F)(F)F)cc23)CC1, the outcome is reported as “inactive”.
For COc1ccccc1-c1nccc(NCc2cnc(C)cn2)n1, the outcome was “inactive”.
For COc1ccccc1-c1cncnc1NCCN1CCOCC1, the outcome was “inactive”.
In the case of Cc1cccc(CNc2ncnc3ccc(-c4cccc(C#N)c4)cc23)c1, the outcome is reported as “inactive”.
With Cc1cccc(CNc2ncncc2-c2cccc(C#N)c2)c1 the outcome was “inactive”.
In the case of O=C1CC(c2ccc(O)cc2)Oc2cc(O)cc(O)c21 (stereo not given), the outcome is reported as “inactive”.
For Cc1ccccc1-c1cncnc1Nc1ccc(F)cc1, the outcome was “inactive”.
With FC(F)(F)c1ccccc1-c1cc(N2CCNCC2)ncn1 the outcome was “inactive”.
With COc1cccc(-c2cc(NCc3cccs3)ncn2)c1 the outcome was “inactive”.
In the case of CNc1nc(-c2ccccc2Cl)nc2ccccc12, the outcome is reported as “inactive”.
In the case of COc1ccc(CNc2ccnc(-c3ccccc3C(F)(F)F)n2)c(OC)c1, the outcome is reported as “inactive”.
With CN(C)c1ccnc(-c2cccc(NS(C)(=O)=O)c2)n1 the outcome was “inactive”.
In the case of Cc1ccccc1-c1nc(NC2CCNCC2)c2ccccc2n1, the outcome is reported as “inactive”.
For O=C(Nc1ccccc1)Nc1ccccc1, the outcome was “inactive”.
